High-throughput results from PubChem BioAssay.
Sfp inh – inhibitors of Bacillus subtilis Sfp phosphopantetheinyl transferase; Biochemical Sfp PPTase activity, qHTS; Potency, µM, inactives show largest response in the series, negative = inhibition, most hits filed as inhibitors; actives 3.5% (n = 310,000); AID 1490;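 further: the enzyme is Sfp with the accession as filed and its product quenches rhodamine fluorescence; 0% = enzyme reaction without inhibitor and -100% = no enzyme wells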
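Fluorescence-quenching assay with 15 nM Sfp, 5 uM rhodamine-CoA and 12.5 uM BHQ-2-labelled ybbR peptide in pH 7.6 Hepes/MgCl2 buffer. Enzyme was pre-incubated with compound for 15 min at room temperature. Rate was taken from the 30-min fluorescence change (525/598 nm).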
NPSR antag – antagonists of human neuropeptide S receptor cAMP signaling. Potency, µM (titrated, usually from 38.3 µM), inactives show top-dose activity change, negative = inhibition, actives largely listed as inhibitors. CHO-NPSR cells, cAMP TR-FRET, antagonist mode. AID 1461. actives 1% (n = 220,000). Q6W5P4; further: on the % scale 0 is the no-effect control and ±100 the full control effect; nearly all actives have a fitted effect of over 50% in size
Target sequence (Q6W5P4 whole entry, looked up): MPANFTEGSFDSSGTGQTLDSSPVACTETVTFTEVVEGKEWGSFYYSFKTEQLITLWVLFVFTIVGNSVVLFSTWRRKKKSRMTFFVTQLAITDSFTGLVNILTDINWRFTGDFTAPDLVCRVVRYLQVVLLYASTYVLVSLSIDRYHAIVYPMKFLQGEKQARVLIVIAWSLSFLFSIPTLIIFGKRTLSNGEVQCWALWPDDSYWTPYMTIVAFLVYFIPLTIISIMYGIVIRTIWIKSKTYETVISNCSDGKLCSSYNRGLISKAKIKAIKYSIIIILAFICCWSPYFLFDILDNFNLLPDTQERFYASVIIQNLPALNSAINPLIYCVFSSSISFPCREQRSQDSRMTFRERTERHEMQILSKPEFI
Epigenetic reg – regulators of epigenetic silencing causing reporter derepression in mouse cells. murine LDR cells, GFP reporter derepression, 30 h. Potency, µM (highest dose often 53.9 µM), for inactives: at the highest dose GFP activation, usual class: activators. actives 0.2% (n = 280,000); further: % of control where 0% means no effect; nearly all actives have a fitted effect of over 60% in size
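In this reporter-derepression format, murine cells bearing a silenced integrated CMV-GFP locus incubate with test compound (30 h, 37 C), then are washed and imaged; fluorescent objects of 20–120 um count as induced cells.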
JMJD2E inh – JMJD2E (human) inhibition | B2RXH2 | JMJD2E catalytic domain, FDH-coupled NADH fluorescence (FDH is formaldehyde dehydrogenase) | Potency, µM (titrated, usually from 57.1 µM), without a hit: top-dose activity change, negative = inhibition, usual class: inhibitors | actives 1.6% (n = 230,000) | AID 2147; active means well fitted inhibition curve with a large enough effect, not every such curve was filed as active; inconclusive means small, poorly fitted or top-dose-only effect, or another doubt; inactive means no such curve, though single readings can be large or run the other way;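 further: 0% = wells with enzyme and -100% = buffer wells without enzyme; nearly all actives have a fitted effect of over 50% in size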
Target sequence (B2RXH2 1-337 limits assumed): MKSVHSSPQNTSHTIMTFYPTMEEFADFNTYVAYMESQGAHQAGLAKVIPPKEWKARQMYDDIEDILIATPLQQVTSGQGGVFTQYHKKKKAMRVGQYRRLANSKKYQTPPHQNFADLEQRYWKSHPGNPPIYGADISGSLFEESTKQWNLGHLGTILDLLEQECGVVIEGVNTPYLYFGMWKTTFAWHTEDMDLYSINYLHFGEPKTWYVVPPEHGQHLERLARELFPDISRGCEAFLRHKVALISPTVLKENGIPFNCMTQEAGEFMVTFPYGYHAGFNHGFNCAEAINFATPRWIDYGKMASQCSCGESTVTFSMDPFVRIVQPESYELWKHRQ
IMPase Li inh – cell-permeable IMPase inhibitors with lithium potentiation; Potency, µM (top dose mostly 59.4 µM), without a hit: top-dose activity, negative = IMPase inhibition, hits mostly inhibitors; CHO-M1 cells, IP1 TR-FRET (IP-One), carbachol + lithium; actives 0.35% (n = 210,000);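 further: IP1 builds up when IMPase is blocked and the TR-FRET signal falls; plate controls were basal vehicle for no effect and high inhibitor control for full effect; nearly all actives have a fitted effect of over 50% in size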
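Concentration–response in CHO-M1 cells, lithium-potentiated; 30 min at 37C. IP1 detected by competitive TR-FRET after 10 min lysis at RT. Hill-fitted AC50.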
GCN5L2 inh – GCN5L2 (KAT2A) acetyltransferase inhibition. Potency, µM (series often up to 58.9 µM), inactives show at the highest dose activity change, negative = inhibition, hits mostly inhibitors. Q92830. actives 0.21% (n = 390,000). GCN5L2 HAT assay, ThioGlo1 CoA-SH fluorescence; further: on the % scale 0 is the no-effect control and ±100 the full control effect
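Titration-based screen in which CoA formation is detected via maleimide probe ThioGlo1 (50uM) turning fluorescent on thiol reaction; substrates H3(1-25) 75uM and acetyl-CoA 70uM, GCN5L2 20nM, 20 min incubation at room temperature.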
Numbers without * were called inactive; ? = inconclusive; · = not tested or not shown; [ ] = dose if it differs, or a comment. Shown are actives, neighbours in structure and some others; about 3.6% of the full set was active somewhere. Unless noted, the call rests on the fitted dose curve; in most records, active means well fitted curve in the direction sought with a large enough effect; inconclusive means small, poorly fitted or top-dose-only effect, or another doubt; inactive means no such curve, though single readings can be large; an effect the other way counts as inactive or inconclusive. Potency means the concentration at half of the fitted maximal effect.

SMILES	Sfp inh	NPSR antag	Epigenetic reg	JMJD2E inh	IMPase Li inh	GCN5L2 inh
COC(=O)c1sc(NC(=O)c2cccc([N+](=O)[O-])c2)c(C(N)=O)c1C	?	-12.8%	-2.0%	1.5%	-3.1%	0.9%
CC(=O)NC(=S)Nc1ccc([N+](=O)[O-])cc1C	-7.3%	12.6%	-6.1%	7.2%	-4.6%	-4.6%
S=C1NC2=C(CCC/C2=C\c2ccccc2)C(c2ccccc2)N1 (stereo unspecified)	22.4µM*	-3.9%	0.0%	-11.5%	2.1%	1.1%
Cc1cc(C)nc(SC/C=C/c2ccccc2)n1	89.1µM*	·	·	·	·	-19.3%
Nc1ccccc1SC1CC(=O)N(c2ccc3c(c2)OCO3)C1=O (stereo unspecified)	6.9%	7.9%	0.1%	2.5%	·	7.2%
CCOC(=O)CC1=C(C(=O)OCC)C(c2cccs2)C(C#N)=C(N)O1 (stereo unspecified)	-7.2%	7.2%[46.1 µM]	0.2%	?	1.2%[38.3 µM]	·
CCOc1ccc(NC(=O)CSc2ccc(-c3ccco3)nn2)cc1	-11.7%	·	·	·	·	-12.5%
C=C1CCN(C(C)C(=O)OCc2ccc(C)cc2)S(=O)(=O)c2ccccc21 (stereo unspecified)	1.1%	·	·	·	·	·
CCC1=C2CC[C@H]3C(=O)N(CC(=O)OC)C(=O)[C@H]3[C@H]2[C@@]2(C)C(=O)N(CC3CC3)C(=O)N2C1=O	50.1µM*	·	4.8%	-18.6%	0.3%	·
CC(N)(C(=O)O)c1ccc(S(=O)(=O)O)cc1 (stereo unspecified)	50.1µM*	·	2.1%	·	-4.5%	4.5%
c1ccc(C2c3[nH]c4ccccc4c3CCN2Cc2cccn2-c2ccccn2)nc1 (stereo unspecified)	-6.3%	-36.1%	5.6%	?	·	-7.0%
COc1ccc(-c2cc3nc(N)cc(=O)n3[nH]2)cc1	·	·	-1.8%	·	·	-5.2%
O=c1oc2cc(O)ccc2c2ccccc12	7.4%	5.01µM*	0.1%	-2.4%	12.6µM*	-5.6%
O=C(OC1Cc2c(O)cc(O)cc2OC1c1cc(O)c(O)c(O)c1-c1c(C2Oc3cc(O)cc(O)c3CC2OC(=O)c2cc(O)c(O)c(O)c2)cc(O)c(O)c1O)c1cc(O)c(O)c(O)c1 (stereo unspecified)	44.7µM*	·	-0.5%	11.2µM*	-15.1%	14.1µM*
Cc1ccc(-n2c(C)cc(/C=C3\NC(=O)NC3=O)c2C)c(C)c1	-24.2%	-39.5%	3.2%	25.1µM*	27.9%	-13.6%
COc1cc(/C=C2\SC(c3ccccc3)=NC2=O)cc(Cl)c1O	7.94µM*	-55.0%	1.1%	?	49.7%	-15.1%
O=C(N/N=C\c1cc([N+](=O)[O-])ccc1N1CCOCC1)c1ccccn1	44.7µM*	-12.3%	1.1%	-20.6%	4.1%	-2.2%
CN(Cc1ccccc1)C(=O)CCC1CCN(C(=O)c2ccccc2C(F)(F)F)CC1	-11.2%	·	·	·	·	-0.2%
COC(=O)/C=C1\S/C(=N/NC(=O)c2ccccc2)NC1=O	-4.8%	-2.8%[46.1 µM]	-0.1%	2.2%	45.4%[38.3 µM]	2.5%
CC(=O)Nc1ccc(S(=O)(=O)NNc2ccc([N+](=O)[O-])cc2)cc1	22.4µM*	·	·	·	·	-8.3%
CCn1c(=O)c2cc(C(=O)N3CCOCC3)sc2c2ccccc21	9.2%	6.8%[46.1 µM]	-0.2%	?	8.0%[38.3 µM]	-1.0%
COC(=O)c1sc(=S)n(-c2cc(F)ccc2F)c1N	50.1µM*	15.9%[46.1 µM]	-0.9%	-12.3%	-7.9%[38.3 µM]	-29.3%
CCOC(=O)c1c(-c2ccc(C)o2)csc1NC(=O)CSc1ncn[nH]1	28.2µM*	8.2%[46.1 µM]	-0.7%	0.2%	17.0%[38.3 µM]	-4.2%
Cn1nnnc1SCc1csc(Nc2ccccc2)n1	50.1µM*	-7.1%[46.1 µM]	1.0%	-9.4%	-1.1%[38.3 µM]	-2.1%
Cc1cc(C(=O)N/N=C/c2ccc(Cl)c([N+](=O)[O-])c2)c(C)n1-c1ccc(F)cc1	-22.6%	-28.4%	0.0%	22.4µM*	-0.6%	-1.6%
SMILES	Sfp inh	NPSR antag	Epigenetic reg	JMJD2E inh	IMPase Li inh	GCN5L2 inh
CC(Nc1cccc2ccccc12)C(=O)N/N=C/c1ccc([N+](=O)[O-])cc1 (stereo unspecified)	31.6µM*	-13.8%	2.0%	8.2%	2.1%	?
Cc1ccc(Nc2c(-c3ccc(C)o3)nc3cnccn23)cc1	10µM*	-19.6%[46.1 µM]	-1.0%	?	-4.6%[38.3 µM]	-5.2%
Cc1ccccc1C(=O)Oc1ccc(Br)cc1C(=S)N1CCCC1	-0.9%	?	2.8%	-6.0%	10.8%[38.3 µM]	-2.9%
O=C(O)c1cccc(S(=O)(=O)Nc2ccc3oc(=O)sc3c2)c1	11.2µM*	-7.3%[46.1 µM]	-1.9%	?	3.4%[38.3 µM]	?
CCc1ccc(C2CC(=O)N3CN(c4ccccc4)CSC3=C2C#N)cc1 (stereo unspecified)	2µM*	-10.4%[46.1 µM]	-1.0%	?	-3.9%[38.3 µM]	?
COc1cc(C)c(NC(=O)C(=S)NCCc2ccccc2)cc1C	15.8µM*	-10.6%	1.1%	-1.8%	17.0%	-2.5%
C[C@H](NC(=O)Cc1cc(F)cc(F)c1)C(=O)N[C@@H](C(=O)OC(C)(C)C)c1ccccc1	9.3%	·	·	·	·	37.0%
C(=C\c1ccccc1)/CSc1ccccn1	11.2%	-0.9%	1.1%	-2.7%	0.8%	-9.0%
O=C(O)c1ccccc1SC1CC(=O)N(c2ccc3c(c2)OCO3)C1=O (stereo unspecified)	50.1µM*	9.0%	-3.1%	-4.1%	-5.2%	0.3%
COc1ccc2oc(=O)c(-c3csc(Nc4ccc(O)cc4)n3)cc2c1	25.1µM*	-28.3%	?	-2.0%	21.5%	-14.3%
C=C1CCN(C(Cc2ccccc2)C(=O)O)S(=O)(=O)c2ccccc21 (stereo unspecified)	18.9%	·	·	·	·	·
O=C(/C=C/c1ccc(Br)cc1)c1ccc(NC2=NCCCS2)cc1	39.8µM*	?	0.0%	6.3%	-16.6%	-1.4%
Cc1cc(C(C)(C)C)c(OCCCN2CCOCC2)c(C(C)(C)C)c1	·	·	·	·	0.9%	·
Cc1cc(C)n(-c2nnc(C)n2/N=C/c2cc(Br)ccc2OCc2ccccc2)n1	28.2µM*	?	2.6%	-13.7%	9.5%[38.3 µM]	-7.1%
NC(=S)NCCCC(N)C(=O)O (stereo unspecified)	·	0.8%[46.1 µM]	-1.2%	-4.9%	16.9%	·
COc1cc(/C=N/n2c(C3CCCCC3)n[nH]c2=S)ccc1O	?	·	·	·	·	-23.7%
COCCn1c(=O)c(-c2cccs2)nc2cnc(OCc3ccccc3)nc21	10.5%	·	·	·	-4.4%	?
CCOc1c(OC(C)=O)ccc(/C=C/c2ccc3cccc(OC(C)=O)c3n2)c1[N+](=O)[O-]	1.5%	?	-0.9%	-8.1%	4.9%[38.3 µM]	-4.4%
CO[C@@H]1COC(=O)CC=C[C@@H](C)[C@@H]2C=C[C@@H](O)[C@@H](COC(=O)C/C=C\[C@H]1C)O2	16.6%	·	0.0%[10.1 µM]	·	·	·
Cc1nnc(N2CCCC(C(=O)NCc3ccccc3)C2)c2nn(-c3ccccc3)c(C)c12 (stereo unspecified)	·	·	-0.3%	·	·	-10.0%
CCOc1cc(/C=C2\C(=O)N(CCc3ccc(OC)c(OC)c3)C(C)=C2C(=O)OC)ccc1O	50.1µM*	12.8%	0.0%	-14.8%	6.1%	-10.4%
